Records with an inconclusive call do not appear. Where a call stands in place of a potency, no number is given. Active and inactive are the calls of the source. Calls come from the whole dose curve; as a rule, active = well fitted curve in the direction sought with a large enough effect; inconclusive = small, poorly fitted or top-dose-only effect, or another doubt; inactive = no such curve, though single readings can be large; an effect the other way counts as inactive or inconclusive.
Key:
[1] = OV-KATE Cancer Cell Toxicity qHTS against the NCATS CANVASS Library (AID 1347345)
Summary of the method: (§1)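 1000 cells/well; 4 h settle; 11-pnt titration; 72 h, 37 degrees C, 5% CO2; CellTiter-Glo, 15min RT; luminescence read.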

[2] = HPAF-II Cancer Cell Toxicity qHTS against the NCATS CANVASS Library (AID 1347346); note: nearly all actives have a fitted effect of over 55% in size; note: potency is the fitted concentration of half-maximal effect
Summary of the method: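 Cytotoxicity in HPAF-II pancreatic cancer cells: 72 h treatment across 11 concentrations, ATP-based CellTiter-Glo luminescence endpoint.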

[3] = UWB1.289 Cancer Cell Toxicity qHTS against the NCATS CANVASS Library (AID 1347347); note: nearly all actives have a fitted effect of over 60% in size; note: potency is the fitted concentration of half-maximal effect
Summary of the method: as §1

[4] = Panc-1005 Cancer Cell Toxicity qHTS against the NCATS CANVASS Library (AID 1347349); note: nearly all actives have a fitted effect of over 60% in size; note: potency is the fitted concentration of half-maximal effect
Summary of the method: as §1

[5] = SW1088 Cancer Cell Toxicity qHTS against the NCATS CANVASS Library (AID 1347350); note: nearly all actives have a fitted effect of over 75% in size; note: potency is the fitted concentration of half-maximal effect
Summary of the method: as §1

[6] = U-118MG Cancer Cell Toxicity qHTS against the NCATS CANVASS Library (AID 1347351); note: potency is the fitted concentration of half-maximal effect
Summary of the method: as §1

[7] = A2780 Cisplatin Sensitive Ovarian Cancer Cell Toxicity qHTS against the NCATS CANVASS Library (AID 1347353); note: nearly all actives have a fitted effect of over 60% in size; note: potency is the fitted concentration of half-maximal effect
Summary of the method: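 Seventy-two-hour exposure of cisplatin-sensitive A2780 ovarian cells to an 11-concentration qHTS series; cytotoxicity is inferred from loss of ATPLite luminescence. Bortezomib titration served as positive control.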

[8] = UWB1.289-WTBRCA1 Cancer Cell Toxicity qHTS against the NCATS CANVASS Library (AID 1347354); note: potency is the fitted concentration of half-maximal effect
Summary of the method: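 qHTS cytotoxicity: compounds tested in 11 concentrations on 1000 seeded cells per well over 72 h; bortezomib served as control; signal from CellTiter-Glo luminescence.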

[9] = HPAF-II 24hr Apoptosis Induction qHTS against the NCATS CANVASS Library (AID 1347356)
Summary of the method: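 Apoptosis induction in HPAF-II pancreatic cancer cells is measured as caspase-3/7 luminescence after a 24-hour exposure to compounds.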

[10] = SDT Cancer Cell Toxicity qHTS against the NCATS CANVASS Library (AID 1347365); note: nearly all actives have a fitted effect of over 60% in size; note: potency is the fitted concentration of half-maximal effect
Summary of the method: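 Dispense 500 SDT cells per well; pin-transfer compounds; incubate 72 hr at 37C, 5% CO2, 95% RH; add CellTiterGlo and read luminescence.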

[11] = G06 Cancer Cell Toxicity qHTS against the NCATS CANVASS Library (AID 1347368); note: nearly all actives have a fitted effect of over 60% in size; note: potency is the fitted concentration of half-maximal effect
Summary of the method: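 Cytotoxicity toward canine glioma G06 cells is scored from cellular ATP via luminescence after 72 hr compound exposure at 500 cells/well.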

[12] = qHTS for Hypoxia signaling pathway (HIF-1) antagonists against the NCATS CANVASS Library (AID 1347374); note: nearly all actives have a fitted effect of over 60% in size; note: potency is the fitted concentration of half-maximal effect
Summary of the method: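 HRE-bla ME-180 cells (2,000/well, 0.5% dialyzed FBS) were pre-incubated 5 h, then given an 11-point compound series plus CoCl2 (60 uM solution as added) for 17 h at 37C. CCF4 β-lactamase read (ex 405, em 460/530 nm) after 2 h at RT.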

[13] = DH5-alpha competent E. coli microbial cell viability qHTS against the NCATS CANVASS Library (AID 1347377); conditions: outcome: dose series up to 46.1 µM unless noted
Summary of the method: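 Cell viability of competent DH5-alpha E. coli is scored from ATP content by luminescence. Cells sit overnight at 37C with compound across an 11-point concentration series.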

[14] = qHTS for Antimalaria activity screened against the NCATS CANVASS Library (AID 1347380); note: nearly all actives have a fitted effect of over 40% in size; note: potency is the fitted concentration of half-maximal effect
Summary of the method: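 Growth inhibition of asexual erythrocytic P. falciparum Dd2 was quantified by SYBR Green DNA staining. Cultures grew 72 h with compound (11-point series) in hypoxic gas at 37C; lysis and staining lasted 18 h.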

[15] = qHTS assay for small molecule disruptors of mitochondrial membrane potential screened against the NCATS CANVASS Library (AID 1347389); note: nearly all actives have a fitted effect of over 60% in size; note: potency is the fitted concentration of half-maximal effect
Summary of the method: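 Compounds tested in 11-point qHTS series on HepG2 cells for 1 hr; membrane-potential dye added for 30 min at 37C. Lower red-to-green ratio indicates loss of potential.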

[16] = qHTS for activators of Nrf2/ARE signaling pathway screened against the NCATS CANVASS Library (AID 1347391); note: nearly all actives have a fitted effect of over 60% in size; note: potency is the fitted concentration of half-maximal effect
Summary of the method: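 Cells carrying an ARE-driven beta-lactamase reporter (HepG2 background) are dosed for 16 h, then stained with CCF4. Cell viability in the same wells is measured by CellTiter-Glo luminescence.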

[17] = qHTS for inhibitors of ER calcium dysfunction: SERCaMP assay screened against the NCATS CANVASS Library (AID 1347393); note: nearly all actives have a fitted effect of over 40% in size; note: potency is the fitted concentration of half-maximal effect
Summary of the method: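 Thapsigargin-induced ER calcium depletion drives GLuc-SERCaMP secretion from SH-SY5Y cells; compounds given 16 h beforehand were scored by lowered coelenterazine luminescence after 4 h challenge.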

[18] = Vero-766 cells viability qHTS against the NCATS CANVASS Library: Counterscreen for Zika virus inhibition assay (AID 1347394); note: nearly all actives have a fitted effect of over 60% in size; note: potency is the fitted concentration of half-maximal effect
Summary of the method: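 Counterscreen for toxicity: Vero 766 cells exposed 72 h to an 11-point compound series, viability by CellTiter-Glo.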

[19] = qHTS for inhibitors of Wild type Zika virus screened against the NCATS CANVASS Library (AID 1347396);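 note: ATP luminescence of surviving cells so rescue from viral cell killing; series mostly up to about 46 µM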
Summary of the method: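 Protection against wild-type Zika cytopathic effect is measured in African green monkey Vero 766 cells exposed to an 11-point compound series. Surviving cells are quantified by CellTiter Glo luminescence after 72 h.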

[20] = MCF7 Cancer Cell Toxicity qHTS against the NCATS CANVASS Library (AID 1347369); note: potency is the fitted concentration of half-maximal effect
Summary of the method: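 This 72 hr qHTS scored MCF7 viability by CellTiterGlo luminescence, with 500 cells/well; bortezomib titration ran as control.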

C/C=C(/CO)C(=O)O[C@@H]1[C@H](O)[C@@H](C(=O)OC)O[C@@H]2C[C@H]3OC(n4cnc5c(N)ncnc54)[C@H](OC)[C@H]3O[C@@]12O (stereo partly drawn)
Potency [1]: inactive | Potency [2]: inactive | Potency [3]: inactive | Potency [4]: inactive | Potency [5]: inactive | Potency [6]: inactive | Potency [7]: inactive | Potency [8]: inactive | outcome [9]: inactive | Potency [10]: inactive | Potency [11]: inactive | Potency [12]: inactive | outcome [13]: inactive | Potency [14]: inactive | Potency [15]: inactive | Potency [16]: 18.6 µM (active) | Potency [17]: inactive | Potency [18]: inactive | outcome [19]: inactive

CO/C=C/C(=O)c1cc2cnc3c(N)cc(=NC(=O)C(C)C)c([nH]1)c23
Potency [7]: 0.0296 µM (active) | outcome [9]: inactive | Potency [10]: 0.372 µM (active) | Potency [11]: 0.132 µM (active) | Potency [20]: inactive | Potency [12]: 0.0334 µM (active) | outcome [13]: inactive | Potency [14]: inactive | Potency [15]: 3.31 µM (active) | Potency [16]: inactive | Potency [17]: inactive | Potency [18]: 0.524 µM (active)

COC1C(C)OC(OCC23C[C@@H]4[C@H](C)CC[C@H]4C4(C=O)CC2C=C(C(C)C)C34C(=O)O)[C@@H](O)[C@H]1O (stereo partly drawn)
Potency [1]: inactive | Potency [2]: inactive | Potency [3]: inactive | Potency [4]: inactive | Potency [5]: inactive | Potency [6]: inactive | Potency [7]: inactive | Potency [8]: inactive | outcome [9]: inactive | Potency [10]: inactive | Potency [11]: inactive | Potency [12]: inactive | outcome [13]: inactive | Potency [14]: inactive | Potency [15]: inactive | Potency [16]: inactive | Potency [17]: inactive | Potency [18]: inactive | outcome [19]: inactive

C/C=C1/CN2C3CC1C1C=CC(=O)N4c5ccccc5[C@@]3(C[C@@H]2C2=C[C@H]3C5CC6N(CC[C@@]67c6ccccc6N(C2=O)[C@@H]37)C/C5=C/C)[C@H]14 (stereo partly drawn)
Potency [2]: 5.95 µM (active) | Potency [3]: 9.41 µM (active) | Potency [4]: 7.49 µM (active) | Potency [5]: 13.3 µM (active) | Potency [6]: 11.9 µM (active) | Potency [7]: 11.8 µM (active) | Potency [8]: 16.7 µM (active) | Potency [10]: 10.5 µM (active) | Potency [11]: 7.43 µM (active) | Potency [20]: 16.5 µM (active) | Potency [12]: 9.41 µM (active) | outcome [13]: inactive | Potency [14]: 1.06 µM (active) | Potency [16]: 3.31 µM (active) | Potency [17]: 0.216 µM (active)

COC(=O)C1=C[C@]23C[C@@H](C)CC[C@@H]2[C@@]2(C)CC[C@@H](C(C)C)[C@@](O)(O3)[C@@H]12
Potency [2]: 18.8 µM (active) | Potency [4]: inactive | Potency [6]: inactive | outcome [9]: inactive | Potency [11]: inactive | Potency [20]: inactive | Potency [12]: inactive | Potency [15]: inactive | Potency [17]: 34.3 µM (active) | Potency [18]: inactive

C/C(=C\[C@H](C)C(=O)CCCC1CC(=O)NC(=O)C1)[C@@H]1OC(=O)/C=C/CC/C=C/[C@H](O)[C@@H](O)[C@@H]1C
Potency [2]: 1.33 µM (active) | Potency [3]: 1.18 µM (active) | Potency [4]: 0.668 µM (active) | Potency [7]: 0.372 µM (active) | outcome [9]: inactive | Potency [10]: 0.264 µM (active) | Potency [11]: 0.372 µM (active) | Potency [12]: 0.374 µM (active) | outcome [13]: inactive | Potency [14]: 5.29 µM (active) | Potency [15]: inactive | Potency [16]: inactive | Potency [17]: inactive | Potency [18]: inactive | outcome [19]: inactive

CCC(=O)N[C@@H](C[C@H](C)C(Cl)(Cl)Cl)C(=O)N1C(=O)C=C(OC)[C@@H]1C[C@H](C)CCl
Potency [2]: 16.8 µM (active) | Potency [5]: 16.8 µM (active) | outcome [9]: inactive | Potency [10]: inactive | Potency [11]: inactive | Potency [20]: inactive | Potency [14]: inactive | Potency [16]: inactive | Potency [18]: inactive | outcome [19]: inactive

Oc1ccc(C2Oc3cc(O)c4c(c3[C@@H]2c2cc(O)cc(O)c2)[C@H]2C(c3ccc(O)cc3)c3c(O)cc5c(c3[C@H]2C4c2ccc(O)cc2)[C@H](c2cc(O)cc(O)c2)C(c2ccc(O)cc2)O5)cc1 (stereo partly drawn)
Potency [2]: inactive | Potency [5]: inactive | Potency [6]: inactive | Potency [7]: 4.18 µM (active) | Potency [10]: 9.35 µM (active) | Potency [20]: inactive | Potency [12]: inactive | outcome [13]: inactive | Potency [16]: inactive | Potency [17]: inactive | outcome [19]: inactive

CO[C@H]1/C=C/CCCCC(=O)O[C@@H](/C(C)=C/[C@H](C)C(=O)C[C@H](O)CC2CC(=O)NC(=O)C2)[C@@H](C)C1
Potency [5]: inactive | Potency [7]: 4.69 µM (active) | outcome [9]: inactive | Potency [10]: 4.69 µM (active) | Potency [11]: 5.26 µM (active) | Potency [20]: inactive | Potency [12]: 7.47 µM (active) | outcome [13]: inactive | Potency [14]: 9.41 µM (active) | Potency [15]: inactive | Potency [16]: 16.6 µM (active) | Potency [17]: inactive | Potency [18]: inactive | outcome [19]: inactive

COc1cc([C@@H]2c3cc4c(cc3C[C@@]3(O[C@@H]5O[C@H](CO)[C@@H](O)[C@H](O)[C@H]5O)COC(=O)[C@H]23)OCO4)cc(OC)c1OC
Potency [2]: inactive | Potency [7]: 0.0372 µM (active) | outcome [9]: inactive | Potency [10]: 0.0418 µM (active) | Potency [11]: 0.0418 µM (active) | Potency [20]: inactive | Potency [12]: inactive | outcome [13]: inactive | Potency [15]: inactive | Potency [17]: inactive

C=C1C[C@]23C=CC(=O)[C@@](C)(CCCC(C)C(=O)N[C@@H](CO)C(=O)O)[C@@H]2C[C@@H]1CC3 (stereo partly drawn)
Potency [1]: inactive | Potency [2]: inactive | Potency [3]: inactive | Potency [4]: inactive | Potency [5]: inactive | Potency [7]: inactive | Potency [8]: inactive | outcome [9]: inactive | Potency [10]: inactive | Potency [11]: inactive | Potency [12]: inactive | outcome [13]: inactive | Potency [14]: inactive | Potency [15]: inactive | Potency [16]: inactive | Potency [17]: inactive | Potency [18]: inactive | outcome [19]: inactive

[C-]#[N+][C@@]12C(=O)[C@@H]3[C@@H](O[C@@]4(C(=O)N(C)c5cccc1c54)C3(C)C)C(=O)[C@@]2(C)C=C
Potency [1]: inactive | Potency [2]: inactive | Potency [3]: inactive | Potency [4]: inactive | Potency [5]: inactive | Potency [6]: inactive | Potency [7]: inactive | Potency [8]: inactive | Potency [10]: inactive | Potency [11]: inactive | Potency [20]: inactive | Potency [12]: 2.98 µM (active) | outcome [13]: inactive | Potency [16]: inactive | Potency [18]: inactive
